Laboratory results as given in PubChem BioAssay (NCATS).
Results filed as inconclusive are left out. Activity calls are given as the source filed them. Unless noted, calls follow the shape of the full dose curve.

What was measured:
[1] = molecular target: Alpha-galactosidase (Coffea arabica) (UniProt Q42656); assay: Counterscreen for Glucocerebrosidase Inhibitors: qHTS Assay for Coffee Bean alpha-Galactosidase at pH 5.9 (AID 998; active = well fitted curve in the direction sought with a large enough effect; an effect the other way counts as inactive or inconclusive;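 also: plate controls were uninhibited enzyme for no effect and no-enzyme basal signal for full effect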); settings: coffee bean alpha-galactosidase enzyme assay; series mostly up to 76.9 µM
Summary of the method: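 Compounds were titrated from 0.7 nM to 77 uM against green coffee bean alpha-galactosidase (2 nM) using 80 uM fluorogenic 4-methylumbelliferyl substrate. After 20 min at room temperature, reactions were stopped at pH 10 and read by fluorescence.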

[2] = Validation screen for inhibitors of Lassa infection (AID 463096); settings: Lassa virus infection, cell-based; series mostly up to 46.1 µM; also: % is scaled to controls: 0 for no effect and ±100 for the full control effect
[3] = Inducers of the Endoplasmic Reticulum Stress Response (ERSR) in human glioma: Validation (AID 504836; active = well fitted curve in the direction sought with a large enough effect; an effect the other way counts as inactive or inconclusive; also: 0% is about no effect); settings: human glioma cells, ER stress response reporter; series mostly up to 38.3 µM
Summary of the method: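 ERSR induction read as luciferase luminescence (Bright-Glo, 10 min at room temperature) in stably transfected human U87-MG glioma cells exposed to compounds for 16 h, using GRP78 as sensor.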

[4] = qHTS for Inhibitors of the Functional Ribonucleoprotein Complex (vRNP) of Lassa (LASV) Arenavirus: LASV Primary Screen - GLuc reporter signal (AID 1347082; calls by dose curve; tested in HEK293 reporter line; also: % is scaled to controls: 0 for no effect and ±100 for the full control effect; nearly all actives have a fitted effect of over 60% in size); settings: LASV minigenome vRNP, Gaussia luciferase reporter; series mostly up to 57.5 µM
[5] = qHTS for Inhibitors of the Functional Ribonucleoprotein Complex (vRNP) of Lassa (LASV) Arenavirus: Viability assay - alamar blue signal for LASV Primary Screen (AID 1347083; calls by dose curve; tested in HEK293 reporter line; also: % is scaled to controls: 0 for no effect and ±100 for the full control effect; nearly all actives have a fitted effect of over 80% in size); settings: cell viability, alamar blue fluorescence (LASV minigenome counter-screen); series mostly up to 57.5 µM
[6] = qHTS for Inhibitors of the Functional Ribonucleoprotein Complex (vRNP) of Lymphocytic Choriomeningitis Arenaviruses (LCMV): Viability assay - alamar blue signal for LCMV Primary Screen (AID 1347085; calls by dose curve; tested in HEK293 reporter line; also: % is scaled to controls: 0 for no effect and ±100 for the full control effect; nearly all actives have a fitted effect of over 80% in size); settings: alamar blue viability counter-screen, LCMV vRNP screen cells; series mostly up to 57.5 µM
[7] = molecular target: Nucleoprotein (Lymphocytic choriomeningitis virus (strain Armstrong)) (UniProt P09992); assay: qHTS for Inhibitors of the Functional Ribonucleoprotein Complex (vRNP) of Lymphocytic Choriomeningitis Arenaviruses (LCMV): LCMV Primary Screen - GLuc reporter signal (AID 1347086); settings: LCMV minigenome vRNP cell assay, Gaussia luciferase reporter; series mostly up to 57.5 µM; also: % is scaled to controls: 0 for no effect and ±100 for the full control effect; nearly all actives have a fitted effect of over 70% in size
[8] = molecular target: Alpha-galactosidase (Coffea arabica) (UniProt Q42656); assay: Counterscreen for Glucocerebrosidase Inhibitors: qHTS Assay for Coffee Bean alpha-Galactosidase at pH 4.5 (AID 957; active = well fitted curve in the direction sought with a large enough effect; an effect the other way counts as inactive or inconclusive;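 also: plate controls were enzyme alone for no effect and no enzyme for full effect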); settings: purified coffee bean alpha-galactosidase, fluorogenic substrate; series mostly up to 76.9 µM
Summary of the method: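 Coffee bean alpha-galactosidase 2 nM, substrate 4-MU-alpha-Gal 80 uM, pH 4.5 citrate/Tween-20, 20 min RT. Cpd titration 0.7 nM–77 uM. Stop pH 10, fluorescence 365/440 nm; Hill-equation AC50.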

[9] = molecular target: Bile acid receptor (Homo sapiens) (UniProt Q96RI1); assay: qHTS assay for small molecule agonists of farnesoid X receptor signaling (AID 588527); settings: HEK293T FXR-UAS-bla, beta-lactamase ratio, 16 h; activation: hits give high values;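 also: 0% = vehicle basal and 100% = reference agonist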
Summary of the method: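 Read-out: beta-lactamase reporter fluorescence with CCF4 substrate in GeneBLAzer FXR-UAS-bla HEK293T cells, after 16 h compound exposure at 37 C. Response scaled between DMSO basal (0%) and chenodeoxycholic acid at 100 uM (100%).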

[10] = molecular target: M-phase phosphoprotein 8 (Homo sapiens) (UniProt Q99549); assay: qHTS Validation Assay for Inhibitors for MPP8 Chromodomain Interactions with Methylated Histone Tails (AID 488949; active = well fitted curve in the direction sought with a large enough effect; an effect the other way counts as inactive or inconclusive;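 also: AlphaScreen signal from MPP8 chromodomain bound to biotinylated H3K9me3 peptide; top concentration of the series differs between compounds; % is scaled to controls: 0 for no effect and ±100 for the full control effect; nearly all actives have a fitted effect of over 55% in size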); settings: AlphaScreen MPP8 binding to H3K9me3 peptide; series mostly up to 114 µM
Summary of the method: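 Disruption of the preformed MPP8–trimethyl-H3K9 peptide complex (both 50 nM, 30 min, RT) is measured after 30 min compound exposure, using AlphaScreen proximity beads; aurintricarboxylic acid titration serves as plate control.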

Nucleoprotein (Lymphocytic choriomeningitis virus (strain Armstrong)), sequence (P09992 whole entry, looked up): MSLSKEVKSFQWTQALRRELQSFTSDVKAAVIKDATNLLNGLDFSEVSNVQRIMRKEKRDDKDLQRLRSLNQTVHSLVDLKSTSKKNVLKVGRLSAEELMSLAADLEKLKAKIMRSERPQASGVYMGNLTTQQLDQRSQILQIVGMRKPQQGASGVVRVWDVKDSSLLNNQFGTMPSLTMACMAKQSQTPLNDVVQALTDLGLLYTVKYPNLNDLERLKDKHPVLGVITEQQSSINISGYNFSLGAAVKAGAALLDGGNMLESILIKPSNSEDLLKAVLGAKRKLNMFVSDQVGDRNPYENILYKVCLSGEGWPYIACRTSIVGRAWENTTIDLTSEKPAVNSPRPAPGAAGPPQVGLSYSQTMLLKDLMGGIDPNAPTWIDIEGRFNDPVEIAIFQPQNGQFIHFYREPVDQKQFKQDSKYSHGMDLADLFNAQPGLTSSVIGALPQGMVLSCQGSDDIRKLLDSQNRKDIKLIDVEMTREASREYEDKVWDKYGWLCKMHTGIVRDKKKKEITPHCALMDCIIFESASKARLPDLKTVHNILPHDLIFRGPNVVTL
Alpha-galactosidase (Coffea arabica), sequence (Q42656 whole entry, looked up): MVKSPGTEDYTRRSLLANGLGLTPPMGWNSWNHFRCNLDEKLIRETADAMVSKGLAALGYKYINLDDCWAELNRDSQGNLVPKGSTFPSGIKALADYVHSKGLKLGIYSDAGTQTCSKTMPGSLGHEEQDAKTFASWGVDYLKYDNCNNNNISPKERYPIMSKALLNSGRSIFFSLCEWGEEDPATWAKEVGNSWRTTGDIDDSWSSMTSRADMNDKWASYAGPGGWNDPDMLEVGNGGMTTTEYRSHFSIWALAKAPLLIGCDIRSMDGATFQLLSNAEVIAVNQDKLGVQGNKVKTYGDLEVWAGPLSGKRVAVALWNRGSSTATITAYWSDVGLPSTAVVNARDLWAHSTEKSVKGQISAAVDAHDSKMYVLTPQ
M-phase phosphoprotein 8 (Homo sapiens), sequence (Q99549 whole entry, looked up): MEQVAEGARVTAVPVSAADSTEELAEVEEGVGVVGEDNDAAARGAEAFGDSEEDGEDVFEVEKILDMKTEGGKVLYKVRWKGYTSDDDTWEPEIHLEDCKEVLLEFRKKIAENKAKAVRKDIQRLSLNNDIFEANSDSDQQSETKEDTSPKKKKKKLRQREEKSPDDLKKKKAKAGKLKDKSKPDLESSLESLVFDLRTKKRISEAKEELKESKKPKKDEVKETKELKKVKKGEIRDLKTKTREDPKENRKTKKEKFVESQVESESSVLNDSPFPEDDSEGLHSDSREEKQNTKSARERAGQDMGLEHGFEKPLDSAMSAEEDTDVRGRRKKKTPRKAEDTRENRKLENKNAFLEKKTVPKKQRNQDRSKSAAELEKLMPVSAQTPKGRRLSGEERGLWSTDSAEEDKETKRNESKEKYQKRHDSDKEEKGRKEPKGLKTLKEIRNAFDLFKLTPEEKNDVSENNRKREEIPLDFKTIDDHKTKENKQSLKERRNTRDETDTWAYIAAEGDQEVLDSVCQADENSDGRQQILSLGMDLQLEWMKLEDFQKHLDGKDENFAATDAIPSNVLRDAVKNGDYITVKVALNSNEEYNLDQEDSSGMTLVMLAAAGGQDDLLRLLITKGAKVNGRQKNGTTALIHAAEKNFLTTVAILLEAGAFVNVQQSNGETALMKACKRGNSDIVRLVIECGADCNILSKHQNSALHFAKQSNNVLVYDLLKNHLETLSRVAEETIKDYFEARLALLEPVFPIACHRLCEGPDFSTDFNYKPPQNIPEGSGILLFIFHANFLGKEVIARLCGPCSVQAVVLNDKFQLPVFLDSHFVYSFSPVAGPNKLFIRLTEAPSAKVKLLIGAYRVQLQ
Bile acid receptor (Homo sapiens), sequence (Q96RI1 whole entry, looked up): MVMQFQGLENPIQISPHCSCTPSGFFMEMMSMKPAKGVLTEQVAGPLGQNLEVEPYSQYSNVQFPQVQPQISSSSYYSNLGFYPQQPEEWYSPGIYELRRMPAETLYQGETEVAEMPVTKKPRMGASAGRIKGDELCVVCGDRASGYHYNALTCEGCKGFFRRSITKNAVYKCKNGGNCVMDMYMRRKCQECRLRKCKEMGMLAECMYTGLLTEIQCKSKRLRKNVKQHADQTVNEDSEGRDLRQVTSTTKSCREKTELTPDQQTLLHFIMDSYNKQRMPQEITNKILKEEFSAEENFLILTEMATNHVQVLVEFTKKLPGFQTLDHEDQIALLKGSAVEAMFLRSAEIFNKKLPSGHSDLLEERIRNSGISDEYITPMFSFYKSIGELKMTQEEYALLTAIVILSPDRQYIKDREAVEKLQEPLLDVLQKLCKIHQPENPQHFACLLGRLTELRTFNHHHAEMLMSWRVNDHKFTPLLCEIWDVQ

c1ccc(-c2ccccn2)nc1
inactive: outcome [1] | Potency [2] | outcome [3] | Potency [4] | Potency [5] | Potency [6] | Potency [7]

NCCCCN
inactive: outcome [8] | outcome [1] | Potency [2] | Potency [4] | Potency [5] | Potency [6] | Potency [7]

c1ccc2c(c1)CC(N1CCN(c3cccc4c3OCCO4)CC1)C2
inactive: outcome [1] | Potency [2] | outcome [3] | Potency [4] | Potency [5] | Potency [6] | Potency [7]

CNC(=O)c1cc2c(cn1)[nH]c1ccccc12
inactive: outcome [8] | Potency [2] | Potency [4] | Potency [5] | Potency [6] | Potency [7]

COCc1nc2c([nH]1)c(=O)n(C)c(=O)n2CC(C)C
inactive: outcome [8] | outcome [1] | Potency [2] | outcome [3] | Potency [4] | Potency [5] | Potency [6] | Potency [7]

NC(N)=NC(N)=Nc1cccc(Cl)c1
inactive: outcome [8] | outcome [1] | Potency [2] | Potency [4] | Potency [5] | Potency [6] | Potency [7]

Nc1ccc(-c2ccc3ccccc3n2)cc1
inactive: outcome [1] | Potency [2] | outcome [3] | Potency [4] | Potency [5] | Potency [6] | Potency [7]

NC(=O)c1ccccc1
inactive: outcome [8] | outcome [1] | Potency [2] | activation [9] 0.288% | Potency [4] | Potency [5] | Potency [6] | Potency [7]

O=C(Nc1cccc(C(=O)Nc2ccc(S(=O)(=O)O)c3cc(S(=O)(=O)O)cc(S(=O)(=O)O)c23)c1)Nc1cccc(C(=O)Nc2ccc(S(=O)(=O)O)c3cc(S(=O)(=O)O)cc(S(=O)(=O)O)c23)c1
inactive: outcome [8] | outcome [1] | Potency [2] | Potency [4] | Potency [5] | Potency [6] | Potency [7]

NCCCCN=C(N)N
inactive: outcome [8] | outcome [1] | Potency [2] | Potency [4] | Potency [5] | Potency [6] | Potency [7]

COc1cc2c(CCNC(C)=O)c[nH]c2cc1O
inactive: outcome [1] | Potency [2] | outcome [3] | Potency [4] | Potency [5] | Potency [6] | Potency [7]

Cc1cccc(C(=O)NCN2CCN(c3ccccc3C#N)CC2)c1
inactive: outcome [8] | outcome [1] | Potency [2] | Potency [4] | Potency [5] | Potency [6] | Potency [7]

O=[N+]([O-])c1cccc2cn[nH]c12
inactive: outcome [1] | Potency [2] | outcome [3] | Potency [4] | Potency [5] | Potency [6] | Potency [7]

N#C/C(=C\c1ccc(O)c(O)c1)C(=O)Nc1ccccc1
inactive: outcome [8] | outcome [1] | Potency [2] | Potency [4] | Potency [5] | Potency [6] | Potency [7]

Cn1cc(C(=O)OCC2CCN(CCNS(C)(=O)=O)CC2)c2ccccc21
inactive: outcome [8] | outcome [1] | Potency [2] | outcome [3] | Potency [4] | Potency [5] | Potency [6] | Potency [7]

CC(C)NC[C@H](O)c1ccc(O)c(O)c1
inactive: outcome [8] | outcome [1] | Potency [2] | Potency [4] | Potency [5] | Potency [6] | Potency [7]

N.N.O=C(O)C1(C(=O)O)CCC1.[Pt]
inactive: outcome [8] | outcome [1] | Potency [2] | Potency [4] | Potency [5] | Potency [6] | Potency [7]

O=c1onc2n1-c1cc(Br)ccc1OC2
inactive: outcome [1] | Potency [2] | outcome [3] | Potency [4] | Potency [5] | Potency [6] | Potency [7]

CCCn1c(=O)[nH]c(=O)c2[nH]cnc21
inactive: outcome [8] | outcome [1] | Potency [2] | Potency [4] | Potency [5] | Potency [6] | Potency [7]

O=c1[nH]c2cc([N+](=O)[O-])c([N+](=O)[O-])cc2[nH]c1=O
inactive: outcome [8] | outcome [1] | Potency [2] | outcome [3] | Potency [4] | Potency [5] | Potency [6] | Potency [7]

O=C(O)c1cc([N+](=O)[O-])ccc1NCCCc1ccccc1
inactive: outcome [1] | Potency [2] | outcome [3] | Potency [4] | Potency [5] | Potency [6] | Potency [7]

CCN(CC)CCOC(=O)c1cc(Cl)c(N)cc1OC
inactive: outcome [1] | Potency [2] | outcome [3] | Potency [4] | Potency [5] | Potency [6] | Potency [7]

N#C/C(=C\c1ccc(O)c(O)c1)C(=O)NCCCc1ccccc1
inactive: outcome [8] | outcome [1] | Potency [2] | Potency [4] | Potency [5] | Potency [6] | Potency [7]

Cc1cc2c(cc1Cl)N(C(=O)Nc1ccnc3ccccc13)CC2
inactive: outcome [8] | outcome [1] | Potency [2] | Potency [4] | Potency [5] | Potency [6] | Potency [7]

O=C(O)c1cc(=O)cc(C(=O)O)[nH]1
inactive: outcome [1] | Potency [2] | outcome [3] | Potency [4] | Potency [5] | Potency [6] | Potency [7]

Cn1c(=O)[nH]c2ncn(C)c2c1=O
inactive: outcome [8] | outcome [1] | Potency [2] | Potency [4] | Potency [5] | Potency [6] | Potency [7]

CCn1c(=O)[nH]c2cc(Cl)c(Cl)cc21
inactive: outcome [1] | Potency [2] | outcome [3] | Potency [4] | Potency [5] | Potency [6] | Potency [7]

CCCCCCCCCCCCCCC[C@H](O)[C@H](N)CO
inactive: outcome [1] | Potency [2] | outcome [3] | Potency [4] | Potency [5] | Potency [6] | Potency [7]

O=C(O)c1cccnc1C(=O)O
inactive: outcome [8] | outcome [1] | Potency [2] | outcome [3] | Potency [4] | Potency [5] | Potency [6] | Potency [7]

CSC(=N)N
inactive: outcome [1] | Potency [2] | outcome [3] | Potency [4] | Potency [5] | Potency [6] | Potency [7]

Cc1nc(N=Nc2ccc(C(=O)O)cc2)c(COP(=O)(O)O)c(C=O)c1O
inactive: outcome [8] | outcome [1] | Potency [2] | outcome [3] | Potency [4] | Potency [5] | Potency [6] | Potency [7]

Cn1c(=O)c2[nH]c(-c3ccccc3)nc2n(C)c1=O
inactive: outcome [8] | outcome [1] | Potency [2] | outcome [3] | Potency [4] | Potency [5] | Potency [6] | Potency [7]

CNc1cc(NS(=O)(=O)c2ccc(N)cc2)nc(NC)n1
inactive: outcome [1] | Potency [2] | outcome [3] | Potency [4] | Potency [5] | Potency [6] | Potency [7]

Cn1cnc2c(NCc3ccccc3)nc(NCCO)nc21
inactive: outcome [1] | Potency [2] | outcome [3] | Potency [4] | Potency [5] | Potency [6] | Potency [7]

N[C@@H](CS(=O)O)C(=O)O
inactive: outcome [8] | outcome [1] | Potency [2] | Potency [4] | Potency [5] | Potency [6] | Potency [7]

CCCCCCCCCCC/C=C\C(C)(C)/C=C\CCCC(=O)O
inactive: outcome [1] | Potency [2] | outcome [3] | Potency [4] | Potency [5] | Potency [6] | Potency [7]

NOCC(=O)O
inactive: outcome [8] | outcome [1] | Potency [2] | Potency [4] | Potency [5] | Potency [6] | Potency [7]

Nc1c(S(=O)(=O)O)cc(Nc2ccc(Nc3nc(Cl)nc(Nc4ccc(S(=O)(=O)O)cc4)n3)c(S(=O)(=O)O)c2)c2c1C(=O)c1ccccc1C2=O
inactive: outcome [1] | Potency [2] | outcome [3] | Potency [4] | Potency [5] | Potency [6] | Potency [7]

CC[N+](CC)(CC)CC(=O)Nc1c(C)cccc1C
inactive: outcome [8] | outcome [1] | Potency [2] | Potency [4] | Potency [5] | Potency [6] | Potency [7]

CCCCCCCCc1ccc(-c2ccc(C(=O)O)cc2)cc1
inactive: outcome [3] | Potency [4] | Potency [5] | Potency [6] | Potency [7]

O=c1ccn([C@@H]2O[C@H](COP(=O)(O)OP(=O)(O)O)[C@@H](O)[C@H]2O)c(=O)[nH]1
inactive: outcome [3] | Potency [4] | Potency [5] | Potency [6] | Potency [7]

O=C(O)c1cc2cc(Cc3cccnc3)ccc2o1
inactive: outcome [8] | outcome [1] | Potency [2] | Potency [4] | Potency [5] | Potency [6] | Potency [7]

CCCCC#Cc1nc(NC)c2ncn([C@@H]3O[C@H](CO)[C@@H](O)[C@H]3O)c2n1
inactive: outcome [3] | Potency [4] | Potency [5] | Potency [6] | Potency [7]

C[C@H]1O[C@@H](n2cc(F)c(=O)[nH]c2=O)[C@H](O)[C@H]1O
inactive: outcome [3] | Potency [4] | Potency [5] | Potency [6] | Potency [7]

CC(O)C(O)[C@H]1CNc2nc(N)[nH]c(=O)c2N1 (some centres not stated)
inactive: outcome [3] | Potency [4] | Potency [5] | Potency [6] | Potency [7]

NC(=S)c1ccc[n+]([C@@H]2O[C@@H](COP(=O)([O-])OP(=O)(O)OC[C@H]3O[C@@H](n4cnc5c(N)ncnc54)[C@H](OP(=O)(O)O)[C@@H]3O)C(O)C2O)c1 (some centres not stated)
inactive: outcome [3] | Potency [4] | Potency [5] | Potency [6] | Potency [7]

COc1cc(CC(=O)O)ccc1O
inactive: outcome [8] | outcome [1] | Potency [2] | Potency [4] | Potency [5] | Potency [6] | Potency [7]

Nc1ccc(-c2nc3ccc(-c4nc5ccc(N)cc5[nH]4)cc3[nH]2)cc1
inactive: outcome [1] | Potency [2] | Potency [4] | Potency [5] | Potency [6] | Potency [7]

CCCn1c(=O)c2c(ncn2C)n(CCC)c1=O
inactive: outcome [8] | outcome [1] | Potency [2] | Potency [4] | Potency [5] | Potency [6] | Potency [7]

Nc1ncnc2c1ncn2[C@@H]1O[C@H](COP(=O)(O)CP(=O)(O)OP(=O)(O)O)[C@@H](O)[C@H]1O
inactive: Potency [10] | outcome [3] | Potency [4] | Potency [5] | Potency [6] | Potency [7]

C[N+](C)(C)CCOP(=O)(O)OP(=O)([O-])OC[C@H]1O[C@@H](n2ccc(N)nc2=O)[C@H](O)[C@@H]1O
inactive: outcome [3] | Potency [4] | Potency [5] | Potency [6] | Potency [7]
